Assay results taken from PubChem BioAssay (NCATS).
Records with an inconclusive call do not appear. Unmarked numbers belong to inactive results. Calls of active or inactive are those of the source. Calls follow the shape of the dose curve; as a rule, active = well fitted inhibition curve with a large enough effect; inconclusive = small, poorly fitted or top-dose-only effect, or effect the other way; inactive = flat fitted curve, though single readings scatter.

target: ATPase family AAA domain-containing protein 5 (Homo sapiens) (UniProt Q96QE3); experiment: Validation screen for small molecules that inhibit ELG1-dependent DNA repair in human embryonic kidney (HEK293T) cells expressing luciferase-tagged ELG1 (AID 493107); conditions: HEK293T ELG1-luciferase level, luminescence, 5-fluorouridine co-treatment, 16 h; series mostly up to 46.1 µM; activity change, negative = decrease: at the top concentration; also: nearly all actives have a fitted effect of over 70% in size
Sequence (Q96QE3 whole entry, looked up, the tested form may be a part): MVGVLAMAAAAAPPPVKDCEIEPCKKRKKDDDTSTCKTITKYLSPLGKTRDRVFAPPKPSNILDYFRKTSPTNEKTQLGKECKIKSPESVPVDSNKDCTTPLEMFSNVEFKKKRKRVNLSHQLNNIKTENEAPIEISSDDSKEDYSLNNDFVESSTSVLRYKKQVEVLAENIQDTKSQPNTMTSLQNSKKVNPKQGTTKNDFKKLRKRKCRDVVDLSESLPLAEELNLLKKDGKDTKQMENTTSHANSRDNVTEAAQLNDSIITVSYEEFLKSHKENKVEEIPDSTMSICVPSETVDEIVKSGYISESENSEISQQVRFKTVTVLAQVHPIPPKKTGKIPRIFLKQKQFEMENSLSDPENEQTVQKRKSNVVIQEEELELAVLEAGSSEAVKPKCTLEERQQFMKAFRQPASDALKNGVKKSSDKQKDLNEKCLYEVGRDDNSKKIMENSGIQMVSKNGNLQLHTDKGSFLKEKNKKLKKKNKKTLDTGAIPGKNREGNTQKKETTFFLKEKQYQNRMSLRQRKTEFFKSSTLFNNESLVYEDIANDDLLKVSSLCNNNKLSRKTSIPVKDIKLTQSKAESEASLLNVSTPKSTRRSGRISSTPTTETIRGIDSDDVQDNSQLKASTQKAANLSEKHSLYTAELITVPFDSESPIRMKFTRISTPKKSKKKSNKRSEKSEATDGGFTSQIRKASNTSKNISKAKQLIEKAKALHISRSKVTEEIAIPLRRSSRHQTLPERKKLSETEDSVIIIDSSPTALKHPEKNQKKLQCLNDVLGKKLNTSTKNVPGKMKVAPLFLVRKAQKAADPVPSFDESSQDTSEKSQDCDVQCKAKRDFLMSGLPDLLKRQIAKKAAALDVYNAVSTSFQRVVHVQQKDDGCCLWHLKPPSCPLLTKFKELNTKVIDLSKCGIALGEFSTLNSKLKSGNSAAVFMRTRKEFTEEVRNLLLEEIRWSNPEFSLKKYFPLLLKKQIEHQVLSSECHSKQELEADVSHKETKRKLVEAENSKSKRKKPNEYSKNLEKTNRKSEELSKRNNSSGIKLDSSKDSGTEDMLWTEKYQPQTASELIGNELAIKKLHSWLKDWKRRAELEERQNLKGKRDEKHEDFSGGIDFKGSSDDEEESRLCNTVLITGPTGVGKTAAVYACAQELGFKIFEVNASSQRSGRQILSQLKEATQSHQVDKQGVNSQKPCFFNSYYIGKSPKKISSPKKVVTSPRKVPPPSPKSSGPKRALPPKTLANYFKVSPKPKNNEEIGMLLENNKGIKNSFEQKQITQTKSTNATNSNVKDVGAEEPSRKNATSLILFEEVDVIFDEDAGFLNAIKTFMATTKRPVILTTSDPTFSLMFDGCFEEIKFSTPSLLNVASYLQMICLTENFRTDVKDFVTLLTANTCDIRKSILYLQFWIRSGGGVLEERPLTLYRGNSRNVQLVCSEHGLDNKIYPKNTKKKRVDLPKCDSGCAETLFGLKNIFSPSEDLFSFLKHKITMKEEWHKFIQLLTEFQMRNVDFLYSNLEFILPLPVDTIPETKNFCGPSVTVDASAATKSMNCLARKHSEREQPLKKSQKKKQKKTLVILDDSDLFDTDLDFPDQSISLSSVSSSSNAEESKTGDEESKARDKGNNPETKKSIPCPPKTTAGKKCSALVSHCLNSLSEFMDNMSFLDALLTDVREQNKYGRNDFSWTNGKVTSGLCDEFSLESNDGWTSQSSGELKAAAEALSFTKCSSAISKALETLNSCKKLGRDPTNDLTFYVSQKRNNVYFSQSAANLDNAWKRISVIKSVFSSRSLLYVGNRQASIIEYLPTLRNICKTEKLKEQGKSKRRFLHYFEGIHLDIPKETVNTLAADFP
Excerpt: NIH Molecular Libraries Probe Production Network [MLPCN]
NIH Chemical Genomics Center [NCGC]
Assay Provider: Kyungjae Myung, NHGRI, NIH
Keywords: MLPCN, qHTS, NCGC, genotoxicity, cancer
Cancer cells divide rapidly compared to normal cells in the body. During cell division, cancer cells need to duplicate their genome by DNA replication. The failure of genome duplication leads to cancer cells' death. Therefore, inhibitors of DNA replication could specifically kill cancer cells. Based on this concept, many chemotherapeutic agents were developed and have been used to treat cancer patients. However, there are a limited number of agents available in the clinical setting, and some of those that do exist have low efficacy and severe side effects. Therefore, if we can find the compounds that effectively block DNA replication either by directly damaging DNA or by inhibiting other cellular mechanisms, the options for cancer treatment will be broadened. With this in mind, we developed a quantitative high-throughput ELG1-luciferase reporter gene assay. Small molecules that specifically block ELG1 function in response to DNA damage can be identified by monitoring the suppression of luciferase activity. Since ELG1 defines a pathway for repairing DNA damage, agents blocking ELG1 function can be used to sensitize cancer cells to chemotherapeutic agents whose mechanism of action involves the induction of DNA damage.
For genotoxicity screening, 2,000 cells in 4 uL/well were dispensed into white, solid-bottom 1536-well plates using a solenoid-based dispenser. Following transfer of 1 uL 5-Fluorouridine and 23 nL compound or DMSO vehicle by a pin tool, the plates were incubated 16 hr at 37 °C and 5% CO2. 5 ul ONE-Glo (Promega) was then added to each plate and following a 30 min incubation at room temperature, luciferase activity was quantified on a ViewLux CCD-based plate reader.
% is scaled to controls: 0 for no effect and ±100 for the full control effect.

Point of comparison: `CC(COc1ccccc1)N(CCCl)Cc1ccccc1` (stereo not given), “activity change, negative = decrease” value 27.2%. Against it:
- Clc1ccccc1C(c1ccccc1)(c1ccccc1)n1ccnc1 — lower, 9.02%
- CC(C)NCC(O)COc1ccc(CCOCC2CC2)cc1 (stereo not given) — lower, 1.91%
- O=C(c1ccc(F)cc1)C1CCN(CCn2c(=O)[nH]c3ccccc3c2=O)CC1 — lower, -10.3%
- CC[N+](CC)(CC)CCOc1cccc(OCC[N+](CC)(CC)CC)c1OCC[N+](CC)(CC)CC — lower, 22.9%
- CCOC(=O)Nc1ccc(NCc2ccc(F)cc2)nc1N — lower, -21.5%
- N[C@@H](Cc1c[nH]c2ccc(O)cc12)C(=O)O — higher, 29%
- Clc1ccc2c(c1)C(N1CCNCC1)=Nc1ccccc1O2 — lower, -21.8%
- Cc1ccc(C(=O)Nc2ccc(S(=O)(=O)O)c3cc(S(=O)(=O)O)cc(S(=O)(=O)O)c23)cc1NC(=O)c1cccc(NC(=O)Nc2cccc(C(=O)Nc3cc(C(=O)Nc4ccc(S(=O)(=O)O)c5cc(S(=O)(=O)O)cc(S(=O)(=O)O)c45)ccc3C)c2)c1 — lower, 20.8%
- COc1ccc2c(c1)c(CC(=O)O)c(C)n2C(=O)c1ccc(Cl)cc1 — lower, 15.1%
- CN1CCC(=C2c3ccccc3C=Cc3ccccc32)CC1 — lower, -11.6%
- Nc1nnc(-c2cccc(Cl)c2Cl)c(N)n1 — lower, -2.02%
- Cc1ccccc1N1C(=O)c2cc(S(N)(=O)=O)c(Cl)cc2NC1C (stereo not given) — lower, 0.432%
- COc1ccccc1OCC(O)CN1CCN(CC(=O)Nc2c(C)cccc2C)CC1 (stereo not given) — lower, -8.55%
- COc1nc(C)nc(Cl)c1NC1=NCCN1 — lower, -1.12%
- CN1CCC(=C2c3ccccc3CC(=O)c3sccc32)CC1 — lower, -7.58%
- CC(C)(Oc1ccc(C2CC2(Cl)Cl)cc1)C(=O)O (stereo not given) — lower, -0.817%
- CC(C)Cc1ccc(C(C)C(=O)O)cc1 (stereo not given) — lower, 24.4%
- CCOC(=O)c1ncn2c1CN(C)C(=O)c1cc(F)ccc1-2 — lower, -15.2%
- COC(=O)Nc1nc2ccc(C(=O)c3cccs3)cc2[nH]1 — lower, -28%
- CC(C)C(=O)Nc1ccc([N+](=O)[O-])c(C(F)(F)F)c1 — lower, 5.11%
- CC(CCc1ccc(O)cc1)NCCc1ccc(O)c(O)c1 (stereo not given) — lower, -1.91%
- NC12CC3CC(CC(C3)C1)C2 — lower, 7.61%
- Nc1nc2c(ncn2COC(CO)CO)c(=O)[nH]1 — lower, -7.91%
- Cn1ccc2cc3c(cc21)CCN3C(=O)Nc1cccnc1 — lower, -3.9%
- Nc1ccn([C@H]2CC[C@@H](CO)O2)c(=O)n1 — lower, -0.143%
- Cc1cn([C@H]2C[C@H](N=[N+]=[N-])[C@@H](CO)O2)c(=O)[nH]c1=O — lower, 4.66%
- NCCS(=O)(=O)O — lower, 0.303%
- NC(CO)C(=O)NNCc1ccc(O)c(O)c1O (stereo not given) — lower, 19.9%
- COc1cc2nc(N(C)CCCNC(=O)C3CCCO3)nc(N)c2cc1OC (stereo not given) — higher, 27.9%
- COc1cc2c(c(OC)c1OC)-c1ccc(OC)c(=O)cc1[C@@H](NC(C)=O)CC2 — lower, 8.4%
- CCN1CCCC1CNC(=O)c1cc(S(=O)(=O)CC)c(N)cc1OC (stereo not given) — lower, 7.7%
- CC(C(=O)O)c1cccc(C(=O)c2ccccc2)c1 (stereo not given) — lower, 10.5%
- Cn1c(=O)c2c(ncn2C)n(C)c1=O — lower, 15.8%
- NC(=O)OCC(COC(N)=O)c1ccccc1 — lower, 11%
- CCCNCC(O)COc1ccccc1C(=O)CCc1ccccc1 (stereo not given) — lower, -12.3%
- Cc1cc(C(C)(C)C)cc(C)c1CC1=NCCN1 — lower, -23%
- CCC1(C)CC(=O)NC1=O (stereo not given) — lower, 14.3%
- NC(=O)NO — lower, -16.4%

`CN1C2CCC1CC(OC(=O)C(CO)c1ccccc1)C2` (stereo not given) was tested, and the Potency was “inactive”.
